Data taken from the supplement of paper PMC6555819.

What was measured:
Assay in all cases: PBM binding z-score (relative to random genomic background probes); higher = stronger binding; sequences stand for … in GC…GCGATTGACAGCGTAGAATGAAGG
[1] = system: RARb homodimer (NR concentration 270 nM)
In short: (§1)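 The probes on custom Agilent 4×180K protein-binding microarrays were double-stranded, with 34-nt variable regions bearing direct-repeat seeds, single-nucleotide variants, half-site ablations and random human genomic background sequences. Incubation lasted 1 h with ligand-free nuclear receptor dimers in PBS pH 7.4, 2% milk, 0.02% Triton X-100, 1 mM DTT, 0.2 mg/mL BSA and 0.4 mg/ml salmon testes DNA. Antibodies against each partner (one per run) detected bound dimers, and fluorescence scans were regression-normalized. Binding z-scores take the random background probes as reference.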

[2] = system: RARg:RXRa (NR concentration 270 nM, RXRa partner concentration 90 nM)
In short: as §1

[3] = system: RARg homodimer (NR concentration 270 nM)
In short: as §1

[4] = system: RXRa DBDmut IVT, anti-RXR (DBD mutation: RXRa K156A/R161A, NR concentration 90 nM)
In short: as §1

[5] = system: RXRa homodimer (NR concentration 180 nM)
In short: as §1

[6] = system: THRa:RXRa (NR concentration 90 nM, RXRa partner concentration 90 nM)
In short: as §1

[7] = system: THRa homodimer (NR concentration 90 nM)
In short: as §1

[8] = system: VDR:RXRa (NR concentration 270 nM, RXRa partner concentration 90 nM)
In short: as §1

[9] = system: VDR homodimer (NR concentration 270 nM)
In short: as §1

| Sequence | PBM binding z-score [1] | PBM binding z-score [2] | PBM binding z-score [3] | PBM binding z-score [4] | PBM binding z-score [5] | PBM binding z-score [6] | PBM binding z-score [7] | PBM binding z-score [8] | PBM binding z-score [9] |
| --- | --- | --- | --- | --- | --- | --- | --- | --- | --- |
| ATCTCTAGGTAAAGTTCAGTGGAAGATCGATAGA | 2.55 | 2.03 | 2.47 | 1.74 | 1.11 | 1.3 | 0.319 | 1.44 | 2.23 |
| TTACCAAGCTGAGCTGAGGTCGTTGATCCAACTC | 0.0127 | -0.204 | -0.865 | 0.00802 | 0.266 | 2.08 | 1.17 | 0.877 | 0.915 |
| AGAACGAGGGCACGCTGAGGTGATAGCAGAGTAG | 1.66 | 2.8 | 2.65 | 1.51 | 1.77 | 3.45 | 1.21 | 1.78 | 1.04 |
| CCTTACGGGTCACTCCTGGTTATAGCATCGGAGT | 2.89 | 4.05 | 4 | 1.26 | 3.9 | 2.86 | -0.0278 | 2.79 | 1.19 |
| ATCTCTAGTTAACCAAGTTCAGTGAATGCCGAAC | 1.4 | 0.578 | 0.612 | 0.814 | 0.549 | 1.19 | 0.332 | 2.46 | 3.16 |
| ATCACTAGGTAACAAGTTCAGTGAAAGAGAGGAC | 1.82 | 1.45 | 1.49 | 1.12 | 0.815 | 1.54 | 0.852 | 1.6 | 2.7 |
| TCTATGAGTTGATTAGGGCAACCGAAACAGCGGA | 0.553 | 0.54 | 0.536 | 1.45 | 0.681 | 0.857 | -0.131 | 0.54 | 0.333 |
| TATACAGGGTGAAAGGCCAGAGTACGAATGTCGA | 1.29 | 1.67 | 1.69 | -0.111 | 2.07 | 1.18 | -0.0839 | 0.682 | 0.653 |
| ATATGTAGGTTATCGGGTCATTCAGTTTGCGCAT | 3.05 | 3.09 | 2.5 | 1.87 | 3.47 | 3.23 | 3.19 | 5 | 4.34 |
| AGAACGAGGCCAATGAGTTGATAGCACGGGTGGC | 0.127 | 0.169 | 0.718 | 1.01 | 0.286 | 0.223 | 0.00356 | 3.09 | 1.71 |
| TTACCAAGGTGAAGGTCGTTAATCCCTCTGTAGA | 1.62 | 1.07 | 0.814 | -0.0664 | 1.54 | 2.22 | 0.878 | 1.16 | 0.939 |
| CTCCCAAGGTGAACAAGGTCGTTGATTACTATTC | 2.05 | 1.68 | 1.41 | 0.991 | 1.7 | 3.19 | 2.26 | 6.09 | 2.22 |
| TAGCCAAGGTCATGCGGGCCAGTATAGTGTCGGC | 4.42 | 5.81 | 5.79 | 2.88 | 5.47 | 4.14 | 2.91 | 5.15 | 3.39 |
| TCATATAGGTAAATGCTAGGTGCAAGTCCGATCT | -0.219 | 0.325 | 0.13 | 1.51 | 0.838 | 0.121 | 0.135 | 0.809 | 0.597 |
| GCGACTGGGGCATCAGCAGGTAACCATAACTTAA | 0.543 | 0.292 | 0.296 | 0.0904 | 0.119 | 0.856 | 0.168 | -0.245 | -0.668 |
| GCTATTAGTTGAAAGAGCAACCGAATGATTCTCG | -0.533 | -0.181 | 0.242 | 0.464 | 0.226 | -0.376 | -0.896 | -0.419 | -0.22 |
| CTTACAGGGTCAGCTAGGCCAGAGTAGGGACGGC | 3.2 | 4.47 | 4.97 | 1.83 | 4.42 | 2.97 | 0.729 | 3.88 | 0.875 |
| ATCTCTAGGTAAAGATAGTTCAGCGAATGCAAAT | 1.42 | 0.793 | 0.971 | -0.00603 | 0.377 | 0.867 | -0.0177 | 1.08 | 0.508 |
| TGTCAAAGTTCAAAGGTAATGTAAGTATCCACAC | 3.63 | 5.97 | 5.84 | 4.44 | 6.5 | 3.15 | -0.177 | 4.69 | 3.96 |
| ACAGACAGGTGATGAAGGAAACTCAGGCTATCAT | 0.24 | 0.168 | 0.36 | -0.0618 | 0.38 | 0.154 | 0.0695 | -0.266 | -0.33 |
| CTACCAAGGTGATCAAGGTCGTTGATTACTATTC | 1.47 | 0.906 | 0.808 | 1.42 | 1.11 | 2.71 | 1.55 | 5.3 | 2.33 |
| ACTTGTTGGTCAGCTGAGGTCACACACAATTCGG | 4.48 | 4.18 | 4.01 | 1.38 | 3.99 | 5.15 | 5.03 | 4.61 | 3.16 |
| CCGATTAGGTTATGGGGCATTCAGGCAACGGTGA | 1.11 | 0.701 | 0.783 | 0.4 | 0.612 | 1.19 | 0.572 | 0.0574 | 0.143 |
| AGATTGAGGTTATTAAGATCAGGGAATTGCGGTC | 1.06 | 1.07 | 0.837 | 1.55 | 1.44 | 2.37 | 0.869 | 2.28 | 1.49 |
| ATCTCTAGCTAAAAGTTCAGTGAATCCCGAGGAT | 2.38 | 1.43 | 1.84 | 0.736 | 0.493 | 0.457 | -0.0184 | 0.955 | 1.64 |
| ACTTACTGGTCAACGAGGTTATAGCACGCGTATA | 1.88 | 1.72 | 1.94 | 1.16 | 1.85 | 2.26 | 1.22 | 5.15 | 1.71 |
